Experiment [1] in a line: small molecules captured by biotinylated probe aFSTL3 – biochemical, small-molecule microarray, fluorescence 635/667, stem cell growth factor project, primary screen (AID 1064).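 Further: measures binding of the biotinylated anti-FSTL3 antibody to printed compounds.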 Conditions: higher = more signal.
Experiment [2] in a line: binders from COS7 lysate, DM2A8 probe, primary screen, torsin A project, cell lysate, small-molecule microarray, fluorescence 635/667 (AID 1065). Conditions: higher = more signal, COS7 lysate expressing mutant human TOR1A.
The nature of experiment [3]: small molecules captured by biotinylated probe aFGF2 – biochemical, small-molecule microarray, fluorescence 635/667, stem cell growth factor project, primary screen (AID 1067).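 Further: measures binding of biotinylated aFGF2 protein to printed compounds on slides; z-score merges feature fluorescence and signal-to-noise across triplicate slides.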 Conditions: higher = more signal.
The nature of experiment [4]: small molecules captured by biotinylated probe aFGF10 – biochemical, small-molecule microarray, fluorescence 635/667, stem cell growth factor project, primary screen (AID 1071).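 Further: score merges 667 nm spot intensity and signal to noise from triplicate slides.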 To be noted: higher = more signal.
Experiment [5] deals with Neurogenic locus notch homolog protein 2 (Homo sapiens) (UniProt Q04721). The experiment in a line: small molecules binding Notch2 protein – biochemical, small-molecule microarray, 635 nm fluorescence, stem cell growth factors, primary screen (AID 1073). To be noted: higher = more signal.
Experiment [6] deals with Pro-neuregulin-1, membrane-bound isoform (Homo sapiens) (UniProt Q02297). The experiment in a line: small molecules binding neuregulin-1 protein – biochemical, small-molecule microarray, fluorescence 635/667, psychiatric disease protein project, primary screen (AID 1075).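 Further: score combines 667 nm spot fluorescence with signal to noise.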 To be noted: NRG1 binding, 635 nm fluorescence, higher = more signal.
Sequence of Pro-neuregulin-1, membrane-bound isoform (Homo sapiens) (Q02297 whole entry, looked up, the tested form may be a part, canonical isoform): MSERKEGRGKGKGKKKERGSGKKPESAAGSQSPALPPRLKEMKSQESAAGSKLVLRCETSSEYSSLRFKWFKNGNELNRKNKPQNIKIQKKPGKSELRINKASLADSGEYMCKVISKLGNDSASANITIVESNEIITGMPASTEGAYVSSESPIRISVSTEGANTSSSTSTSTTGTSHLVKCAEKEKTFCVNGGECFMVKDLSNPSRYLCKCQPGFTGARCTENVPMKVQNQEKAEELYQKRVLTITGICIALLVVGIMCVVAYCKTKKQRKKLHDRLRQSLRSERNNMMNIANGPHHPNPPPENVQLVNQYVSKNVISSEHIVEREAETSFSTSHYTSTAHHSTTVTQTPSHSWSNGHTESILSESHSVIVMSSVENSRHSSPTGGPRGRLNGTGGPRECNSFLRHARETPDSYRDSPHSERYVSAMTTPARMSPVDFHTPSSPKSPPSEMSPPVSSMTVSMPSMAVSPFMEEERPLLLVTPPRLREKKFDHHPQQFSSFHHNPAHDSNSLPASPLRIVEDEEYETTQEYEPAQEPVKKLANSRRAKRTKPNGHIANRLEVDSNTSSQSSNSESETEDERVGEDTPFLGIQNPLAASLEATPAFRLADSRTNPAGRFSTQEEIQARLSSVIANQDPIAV
Experiment [7] relates to Neuregulin-1 EGF-like domain. Put plainly: small molecules binding NRG1 EGF domain – biochemical, small-molecule microarray, 635 nm fluorescence, primary screen (AID 1081).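 Further: binding of the protein to compounds printed on small-molecule microarray slides.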 To be noted: higher = more signal.
Experiment [8] is described as follows: FRG1 expression reporter modulators in myotubes – cell-based, C2C12 myotubes, firefly/Renilla luciferase, luminescence, FRG1 inhibition for FSHD, primary screen (AID 1084). To be noted: FRG1 promoter luciferase, higher = more signal, called active from +8 up or from −8 down.
Experiment [9] can be described thus: small molecules captured by biotinylated probe aFST – biochemical, small-molecule microarray, fluorescence 635/667, stem cell growth factor project, primary screen (AID 1086).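 Further: score merges 667 nm fluorescence with signal-to-noise of each printed compound spot.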 To be noted: higher = more signal.
Experiment [10] in a line: binders of probe aHhip on microarray, primary screen, stem cell growth factor project, biochemical, small-molecule microarray, fluorescence 635/667 (AID 1087).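 Further: score merges spot fluorescence at 667nm with spot signal to noise ratio.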 Conditions: higher = more signal.
The test system of experiment [11] is PRMT1 (protein arginine N-methyltransferase 1). Put plainly: small molecules binding arginine methyltransferase PRMT1 – biochemical, small-molecule microarray, 635 nm fluorescence, primary screen (AID 1088).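 Further: binding of Prmt1 protein to compounds spotted on small-molecule microarray slides.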 To be noted: higher = more signal.
Experiment [12] in a line: growth effects on S. cerevisiae YJM789 – YJM789 clinical isolate, OD600, 24 h, basal, primary screen (AID 1089).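 Further: growth of clinical yeast isolate S. cerevisiae YJM 789 seeded 1000 cells per well; test concentration not given here.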 To be noted: higher = more signal, called active from +8 up or from −8 down.
The nature of experiment [13]: S. pombe growth modifiers, basal conditions – strain 972, OD600, 24 h, no modulator, primary screen (AID 1090).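 Further: basal condition with compound alone and no growth modifier present; test concentration not given here.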 To be noted: S. pombe 972 growth, higher = more signal, called active from +8 up or from −8 down.
A short description of experiment [14]: budding yeast growth modifiers under rapamycin – strain BY4716, OD600, 96 h, primary screen (AID 1091). Further: test concentration not given here. To be noted: S. cerevisiae BY4716 + rapamycin, higher = more signal, called active from +8 up or from −8 down.
Experiment [15] addresses Torsin-1A-interacting protein 2 (Homo sapiens) (UniProt Q8NFQ8). The experiment in a line: small molecules binding lysate-expressed LULL1 – cell lysate, human LULL1 lysate, 635/667 nm fluorescence, primary screen (AID 1092).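 Further: probe is lysate of COS7 cells overexpressing human LULL1; score merges per-feature 667 nm fluorescence with signal-to-noise.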 Conditions: small-molecule microarray, hLULL1 lysate binding, 635 nm fluorescence; higher = more signal.
Experiment [16] is described as follows: optical density change of DRC41 E. coli – strain DRC41, OD650, 24 h, E. coli filamentation project, primary screen (AID 1093).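 Further: MC1000 strain lacking acrAB efflux and sulA so SOS filamentation is blocked; test concentration not given here.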 Conditions: E. coli DRC41 growth, higher = more signal, called active from +8 up or from −8 down.
Experiment [17] is described as follows: probe aLefty2 binding to arrayed compounds – biochemical, biotinylated probe, 635/667 nm fluorescence, primary screen (AID 1094).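 Further: score merges spot fluorescence near 667 nm with spot signal-to-noise ratio.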 To be noted: small-molecule microarray, higher = more signal.
Experiment [18] has as its system Noggin (protein binding on small-molecule microarray). The experiment in a line: small molecules binding Noggin protein – biochemical, 635/667 nm fluorescence, primary screen (AID 1095).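 Further: score merges 667 nm feature fluorescence with signal to noise over triplicate slides.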 To be noted: 635 nm fluorescence, higher = more signal.
In experiment [19] the target is Neurogenic locus notch homolog protein 3 (Homo sapiens) (UniProt Q9UM47). Put plainly: small molecules binding NOTCH3 protein – biochemical, 635/667 nm fluorescence, primary screen (AID 1096). To be noted: small-molecule microarray, 635 nm fluorescence, higher = more signal.
Sequence of Neurogenic locus notch homolog protein 3 (Homo sapiens) (Q9UM47 whole entry, looked up): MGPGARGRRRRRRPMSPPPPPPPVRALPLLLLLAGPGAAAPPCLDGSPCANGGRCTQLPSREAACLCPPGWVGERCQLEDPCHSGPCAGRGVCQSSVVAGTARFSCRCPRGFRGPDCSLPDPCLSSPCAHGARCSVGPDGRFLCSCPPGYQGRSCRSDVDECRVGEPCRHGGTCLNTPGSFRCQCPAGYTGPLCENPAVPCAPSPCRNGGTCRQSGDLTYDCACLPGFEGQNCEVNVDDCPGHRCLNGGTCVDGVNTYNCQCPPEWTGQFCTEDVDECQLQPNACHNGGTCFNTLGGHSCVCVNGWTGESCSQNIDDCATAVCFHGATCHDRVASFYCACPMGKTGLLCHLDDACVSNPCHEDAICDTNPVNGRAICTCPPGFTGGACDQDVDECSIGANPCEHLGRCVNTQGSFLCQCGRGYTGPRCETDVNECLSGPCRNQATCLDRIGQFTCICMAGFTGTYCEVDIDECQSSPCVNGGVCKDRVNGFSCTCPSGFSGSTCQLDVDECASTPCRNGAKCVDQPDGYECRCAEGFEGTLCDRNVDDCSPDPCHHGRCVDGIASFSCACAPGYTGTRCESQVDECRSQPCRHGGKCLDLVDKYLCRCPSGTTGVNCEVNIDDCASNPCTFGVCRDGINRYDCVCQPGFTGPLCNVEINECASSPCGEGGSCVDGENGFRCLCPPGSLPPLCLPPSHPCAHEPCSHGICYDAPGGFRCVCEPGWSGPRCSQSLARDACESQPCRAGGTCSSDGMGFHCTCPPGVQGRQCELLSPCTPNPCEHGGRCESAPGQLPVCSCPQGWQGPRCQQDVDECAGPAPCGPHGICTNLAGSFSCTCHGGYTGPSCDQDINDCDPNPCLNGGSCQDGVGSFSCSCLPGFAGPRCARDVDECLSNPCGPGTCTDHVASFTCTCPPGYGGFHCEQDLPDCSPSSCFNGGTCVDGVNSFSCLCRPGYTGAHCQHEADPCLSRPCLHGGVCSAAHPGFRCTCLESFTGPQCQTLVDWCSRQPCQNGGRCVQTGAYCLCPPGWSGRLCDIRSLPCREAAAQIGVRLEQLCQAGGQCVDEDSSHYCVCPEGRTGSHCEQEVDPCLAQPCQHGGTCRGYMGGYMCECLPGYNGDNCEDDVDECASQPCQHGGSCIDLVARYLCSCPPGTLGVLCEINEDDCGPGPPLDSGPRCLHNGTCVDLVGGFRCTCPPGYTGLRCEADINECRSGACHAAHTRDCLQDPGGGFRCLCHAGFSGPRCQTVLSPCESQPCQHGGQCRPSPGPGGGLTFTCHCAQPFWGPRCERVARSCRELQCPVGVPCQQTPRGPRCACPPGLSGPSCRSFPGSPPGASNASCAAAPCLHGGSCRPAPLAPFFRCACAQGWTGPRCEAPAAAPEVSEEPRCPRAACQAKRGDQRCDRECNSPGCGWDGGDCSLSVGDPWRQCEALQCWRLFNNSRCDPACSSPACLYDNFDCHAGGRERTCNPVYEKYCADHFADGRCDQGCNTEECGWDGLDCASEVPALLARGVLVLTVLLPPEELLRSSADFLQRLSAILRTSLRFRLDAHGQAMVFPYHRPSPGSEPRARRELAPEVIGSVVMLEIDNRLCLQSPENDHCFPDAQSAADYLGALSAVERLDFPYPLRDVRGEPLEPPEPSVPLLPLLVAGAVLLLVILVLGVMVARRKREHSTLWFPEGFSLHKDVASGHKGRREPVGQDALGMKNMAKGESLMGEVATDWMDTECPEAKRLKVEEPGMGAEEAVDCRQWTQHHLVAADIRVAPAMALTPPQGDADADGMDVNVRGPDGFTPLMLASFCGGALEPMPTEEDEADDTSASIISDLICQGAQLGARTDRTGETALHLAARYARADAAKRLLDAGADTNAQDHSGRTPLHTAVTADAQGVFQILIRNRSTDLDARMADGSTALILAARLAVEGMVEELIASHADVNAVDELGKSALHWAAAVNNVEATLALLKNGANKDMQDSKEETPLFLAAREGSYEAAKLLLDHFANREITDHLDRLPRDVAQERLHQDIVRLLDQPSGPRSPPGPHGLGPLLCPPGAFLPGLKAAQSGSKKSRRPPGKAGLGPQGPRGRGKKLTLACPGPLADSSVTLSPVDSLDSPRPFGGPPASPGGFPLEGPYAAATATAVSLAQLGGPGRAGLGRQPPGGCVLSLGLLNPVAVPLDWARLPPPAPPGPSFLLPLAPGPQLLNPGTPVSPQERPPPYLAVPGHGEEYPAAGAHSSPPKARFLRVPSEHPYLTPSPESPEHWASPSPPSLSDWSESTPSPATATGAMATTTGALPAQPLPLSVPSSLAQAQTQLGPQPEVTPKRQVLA
Experiment [20] is described as follows: probe aEGFR binding to arrayed compounds – biochemical, biotinylated probe, 635/667 nm fluorescence, primary screen (AID 1097).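 Further: probe is a biotinylated anti-EGFR antibody binding compounds printed on slides; score combines fluorescence near 667 nm and signal to noise of each spot.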 Conditions: small-molecule microarray, higher = more signal.

Calls of active or inactive are those of the source.

Sequence of Torsin-1A-interacting protein 2 (Homo sapiens) (Q8NFQ8 whole entry, looked up): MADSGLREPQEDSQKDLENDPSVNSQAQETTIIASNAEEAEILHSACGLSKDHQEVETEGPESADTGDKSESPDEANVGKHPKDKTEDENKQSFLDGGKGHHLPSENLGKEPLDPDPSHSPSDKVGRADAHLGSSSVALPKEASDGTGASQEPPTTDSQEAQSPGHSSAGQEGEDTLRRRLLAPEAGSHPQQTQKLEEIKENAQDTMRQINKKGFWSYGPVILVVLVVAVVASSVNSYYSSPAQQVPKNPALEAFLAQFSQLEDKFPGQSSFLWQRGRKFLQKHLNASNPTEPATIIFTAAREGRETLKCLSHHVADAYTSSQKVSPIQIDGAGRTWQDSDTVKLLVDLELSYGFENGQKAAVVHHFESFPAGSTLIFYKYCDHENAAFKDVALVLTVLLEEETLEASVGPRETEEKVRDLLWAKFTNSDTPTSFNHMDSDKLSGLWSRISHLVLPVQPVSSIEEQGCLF

Regarding `COCCCNC(=O)[C@@]1(C)c2ccccc2C(=O)N(Cc2cc(F)cc(C(F)(F)F)c2)[C@H]1c1ccc(CO)cc1`, the composite z-score in [1] is 1.57; in experiment [2], -0.12; in experiment [3] it was -0.145; in [4], -0.103; in [5], -1.19; in [6] it was 0.595. For the same compound, the composite z-score in experiment [7] is 1.45; in experiment [9], -0.738; in [10] it was -0.196; in experiment [11], 0.851; in experiment [15], 2.32; in [17], 0.584. In addition, the composite z-score in experiment [18] was -1.44; in [19], -1.22; in experiment [20] it was -0.293. Besides, the z-score in [8] was -1.65 (inactive); in experiment [12], 1.65 (inactive); in experiment [13] it was -0.351 (inactive); in experiment [14], 0.459 (inactive); in [16], 0.985 (inactive).

On to `COC(=O)C(CC#Cc1ccc2c(c1)[C@]1(C(=O)N2)[C@H](C(N)=O)[C@H]2C(=O)O[C@H](c3ccccc3)[C@H](c3ccccc3)N2[C@@H]1c1ccc(O)cc1)C(=O)OC`, for which the composite z-score is -0.343 in experiment [1]; -0.067 in [2]; -0.245 in [3]; -1.28 in experiment [4]; -0.618 in experiment [5]; 0.205 in experiment [6]. Besides, the composite z-score is 0.699 in experiment [7]; -0.882 in experiment [9]; 0.384 in experiment [10]; -0.95 in [11]; 0.0509 in experiment [15]; -0.117 in [17]. The figures for the composite z-score in experiment [18], in experiment [19] and in experiment [20] were -1.1, -1.23 and -0.442, respectively. For the same compound, the z-score in experiment [8] is -0.117 (inactive); in experiment [12], 0.337 (inactive); in experiment [13], -1.04 (inactive); in experiment [14], 0.484 (inactive); in experiment [16], 1.61 (inactive).

Turning to `CC(C)(C)OC(=O)CC[C@@]12N=C(c3ccc(OCCCO)cc3)O[C@@H]1c1ccccc1CN(Cc1ccccc1)C2=O`, the composite z-score in experiment [1] is 0.265; in experiment [2], 0.141; in experiment [3], -0.0118; in experiment [4] it was 0.294; in experiment [5], 0.549; in experiment [6], 0.391. Besides, the composite z-score in experiment [7] is 1.14; in [9], 0.419; in experiment [10] it was -0.069; in [11], 1.56; in [15] it was 2.49; in experiment [17], -0.0664. Also, the composite z-score in [18] is 1.62; in [19], 0.981; in [20] it was -0.103. For the same compound, the z-score in experiment [8] was -4.73 (inactive); in experiment [12], 1.44 (inactive); in experiment [13] it was -3.05 (inactive); in [14] it was 6.17 (inactive); in experiment [16], 1.36 (inactive).

With `CC(C)(C)OC(=O)CC[C@@]1(C(=O)N2CCOCC2)N=C(c2ccc(OCCCO)cc2)O[C@@H]1c1ccccc1`, the composite z-score in [1] is 1.19; in [2], 0.426; in [3] it was 0.088; in experiment [4], 0.435; in experiment [5], 1.07; in [6] it was 2.16. Further, the composite z-score in experiment [7] amounted to 1.36; in [9], 0.517; in [10] it was 0.28; in experiment [11] it was 1.58; in experiment [15] it was 3.95; in experiment [17] it was 0.32. For the same compound, the values for the composite z-score in experiment [18], in [19] and in experiment [20] were 0.743, 0.274 and 0.233, respectively. Besides, the z-score in experiment [8] was -1.79 (inactive); in experiment [12] it was 0.153 (inactive); in experiment [13], -0.0631 (inactive); in experiment [14] it was 0.248 (inactive); in experiment [16] it was 1.32 (inactive).

Take `CC(C)N1C(=O)c2ccccc2[C@@H](C(=O)NCc2ccccc2)[C@@H]1c1ccc(CO)cc1`: the composite z-score in [1] is -0.0604; in experiment [2], 0.317; in [3], -0.0806; in [4], -0.723; in [5], -0.423; in experiment [6] it was 0.844. Further, the composite z-score in experiment [7] was 1.15; in experiment [9] it was -0.0768; in experiment [10] it was -0.141; in [11] it was -0.238; in experiment [15], 0.979; in [17], -0.109. Besides, the values for the composite z-score in experiment [18], in experiment [19] and in experiment [20] were -0.608, -0.904 and -0.273, respectively. Further, the z-score was -0.331 (inactive) in [8]; 0.582 (inactive) in experiment [12]; -0.579 (inactive) in experiment [13]; 1.31 (inactive) in [14]; 0.846 (inactive) in experiment [16].
